Data as given in the supplement of paper PMC12494721.
Where a name gives a salt, the structure may show the parent alone.

system: Klebsiella aerogenes DSM 30053; assay: fold change of Putrescine concentration vs plate DMSO controls (fold change (ratio)); higher = more amine produced, active = hit call of the paper (significant change in both replicates, either direction); settings: incubation time: 27 h, anaerobic, 37 °C
Method in brief: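 Using LC–triple-quadrupole MS with dynamic MRM, amines were quantified against external calibration curves and corrected for drift within each batch. Samples were whole anaerobic mGAM cultures of four gut strains, grown 27 h at 37 °C from OD 0.1 before 1:1 dilution, extracted with cold acetonitrile/methanol containing 0.1% formic acid and centrifuged. Compounds were present at 20 µM final (sweeteners at 50 µM final). The numbers are fold changes versus plate DMSO controls, each the mean of 2 biological replicates.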

SMILES | fold change of Putrescine concentration
CN1CCCN=C1/C=C/c1cccc(O)c1 [Oxantel pamoate] (20 µM) | 0.967 (inactive)
COC(=O)[C@H](c1ccccc1Cl)N1CCc2sccc2C1 [Clopidogrel] (20 µM) | 1.02 (inactive)
CCCCCCCCCCCCCCCCCCCCCC(=O)Nc1ccn([C@@H]2O[C@H](CO)[C@@H](O)[C@@H]2O)c(=O)n1 [Enocitabine] (20 µM) | 1.01 (inactive)
CN(C)CCCN1c2ccccc2[S+]([O-])c2ccc(Cl)cc21 (stereo unspecified) [Chlorpromazine Sulfoxide] (20 µM) | 0.996 (inactive)
CCN(CC)CCOC(=O)C1(c2ccc([N+](=O)[O-])cc2)CCCC1 [Nitrocaramiphen hydrochloride] (20 µM) | 0.982 (inactive)
COc1ccc(CC2c3cc(OC)c(OC)cc3CC[N+]2(C)CCC(=O)OCCCCCOC(=O)CC[N+]2(C)CCc3cc(OC)c(OC)cc3C2Cc2ccc(OC)c(OC)c2)cc1OC (stereo unspecified) [Atracurium besylate] (20 µM) | 0.953 (inactive)
O=C(O)C[C@H](O)C[C@H](O)/C=C/c1c(C2CC2)nc2ccccc2c1-c1ccc(F)cc1 [Pitavastatin calcium] (20 µM) | 1.01 (inactive)
CC(Cc1cccc(C(F)(F)F)c1)NCCOC(=O)c1ccccc1 (stereo unspecified) [Benfluorex] (20 µM) | 1 (inactive)
S=c1[nH]cnc2nc[nH]c12 [Mercaptopurine] (20 µM) | 1 (inactive)
CC(C(=O)O)c1ccc(N2Cc3ccccc3C2=O)cc1 (stereo unspecified) [Indoprofen] (20 µM) | 0.993 (inactive)
C[C@@H](O[C@H]1OCCN(Cc2n[nH]c(=O)[nH]2)[C@H]1c1ccc(F)cc1)c1cc(C(F)(F)F)cc(C(F)(F)F)c1 [Aprepitant] (20 µM) | 1.01 (inactive)
Cc1nnc(NS(=O)(=O)c2ccc(N)cc2)s1 [Sulfamethizole] (20 µM) | 0.981 (inactive)
O=C(Cn1c(=O)sc2ccc(Cl)cc21)N1CCN(CCO)CC1 [Tiaramide Hydrochloride] (20 µM) | 0.993 (inactive)
Clc1ccc(COC(Cn2ccnc2)c2ccc(Cl)cc2Cl)c(Cl)c1 (stereo unspecified) [Miconazole] (20 µM) | 0.99 (inactive)
Cc1cn[nH]c1 [Fomepizole] (20 µM) | 0.995 (inactive)
CC[C@H]1OC(=O)[C@H](C)[C@@H](O[C@H]2C[C@@](C)(OC)[C@@H](O)[C@H](C)O2)[C@H](C)[C@@H](O[C@@H]2O[C@H](C)C[C@H](N(C)C)[C@H]2O)[C@](C)(OC)C[C@@H](C)C(=O)[C@H](C)[C@@H](O)[C@]1(C)O [Clarithromycin] (20 µM) | 0.888 (inactive)
CCCC(=O)OCOC(=O)C1=C(C)NC(C)=C(C(=O)OC)C1c1cccc(Cl)c1Cl (stereo unspecified) [Clevidipine] (20 µM) | 1.01 (inactive)
CC[N+](CC)(CC(=O)Nc1c(C)cccc1C)Cc1ccccc1 [Denatonium benzoate] (20 µM) | 0.995 (inactive)
COc1cc(/C=C/C(=O)N2CCN(CC(=O)N3CCCC3)CC2)cc(OC)c1OC [Cinepazide maleate] (20 µM) | 0.911 (inactive)
COC(=O)C1=C(C)NC(C)=C(C(=O)O[C@H]2CCN(Cc3ccccc3)C2)[C@H]1c1cccc([N+](=O)[O-])c1 [Barnidipine Hydrochloride] (20 µM) | 0.999 (inactive)
COCCCOc1ccnc(C[S+]([O-])c2nc3ccccc3[nH]2)c1C (stereo unspecified) [Rabeprazole sodium salt] (20 µM) | 0.95 (inactive)
CN(C)[C@@H]1C(=O)C(C(N)=O)=C(O)[C@@]2(O)C(=O)C3=C(O)c4c(O)ccc(Cl)c4[C@@H](O)[C@H]3C[C@@H]12 [Demeclocycline hydrochloride] (20 µM) | 0.472 (active)
O=C1[C@H]2CCCC[C@H]2C(=O)N1CCCCN1CCN(c2nsc3ccccc23)CC1 [Perospirone hydrochloride] (20 µM) | 1.01 (inactive)
CC1=C(/C=C/C(C)=C/C=C/C(C)=C/C(=O)O)C(C)(C)CCC1 [Retinoic acid] (20 µM) | 1.02 (inactive)
C[N+]1(C)CCC(OC(=O)C(O)(c2ccccc2)C2CCCC2)C1 (stereo unspecified) [Glycopyrrolate bromide] (20 µM) | 1 (inactive)
COc1ccc2cc([C@H](C)C(=O)O)ccc2c1 [(S)-Naproxen] (20 µM) | 0.977 (inactive)
